Assay results: PubChem BioAssay
Values without a mark were called inactive. The rule behind the calls is not given here.

Each compound was assayed against Pantothenate synthetase (Mycobacterium tuberculosis (strain ATCC 25618 / H37Rv)) (UniProt P9WIL5) (assay: Coupled enzyme confirmation of inhibitors against recombinant Mtb PanC (AID 375;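 note: 0% = full reaction with vehicle and 100% = no enzyme background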)). Details: coupled enzyme assay; at 10 µM, stronger effect = higher value.
Pantothenate synthetase (Mycobacterium tuberculosis (strain ATCC 25618 / H37Rv)), sequence (P9WIL5 whole entry, looked up): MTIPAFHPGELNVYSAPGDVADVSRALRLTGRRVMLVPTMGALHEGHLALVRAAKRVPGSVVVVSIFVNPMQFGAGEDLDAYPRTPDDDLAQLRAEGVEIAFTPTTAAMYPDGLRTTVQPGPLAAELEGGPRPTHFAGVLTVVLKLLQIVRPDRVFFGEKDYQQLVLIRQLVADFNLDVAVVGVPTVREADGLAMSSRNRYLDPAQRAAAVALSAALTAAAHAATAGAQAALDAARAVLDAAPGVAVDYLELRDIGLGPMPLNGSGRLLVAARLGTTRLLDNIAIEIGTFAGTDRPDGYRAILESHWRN
`COc1ccccc1N1CCN(C(=O)c2cc(C3CC3)on2)CC1` showed an inhibition of 3%. `Cn1c(=O)c(C(=O)Nc2cccnc2)c(O)c2ccccc21` showed an inhibition of 5%. Work on `CC(=O)Nc1sc2c(c1CN1CCN(c3ccccn3)CC1)CCCC2` yielded an inhibition of 2%. For `CCOC(=O)N1CCN(C(=O)CCc2c(C)nc3c(c(C)nn3-c3ccc(C)c(C)c3)c2C)CC1`, the inhibition was 0%. With `CCC(C)NC(=O)CS(=O)(=O)Cc1nc(-c2cccc(OC)c2)oc1C` (stereo unspecified) the inhibition was 0%. `CCn1c(SCc2nc3ccccc3c(=O)[nH]2)nnc1-c1cccnc1` showed an inhibition of 4%.
